Data reported in the supplement of paper PMC7411054.
Where a name gives a salt, the structure may show the parent alone.

Legend:
Details in all cases: treatment time: 24 h
[1] = test system: A549-ACTB-RAB5A; assay: lowest phenotypically active concentration; higher = less potent
How it was run: (§1)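 Four wells per concentration (0.3, 1, 3 or 9 µM) were treated for 24 h in each of fifteen gene-edited reporter lines from A549, HepG2 and WPMY1 cells, then imaged live. After normalising live-cell features to solvent control wells, deviation was defined as ≥3 of 4 wells lying past the 95th percentile of control Euclidean distances. Reproducibility was defined as a median replicate Pearson correlation above the 95th percentile of non-replicates. Both had to hold for phenotypic activity.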

[2] = test system: A549-CANX-COX4; assay: as above
How it was run: as §1

[3] = test system: A549-GM130-SQSTM1; assay: as above
How it was run: as §1

[4] = test system: A549-TP53BP1-CLTA; assay: as above
How it was run: as §1

[5] = test system: A549-TUBA1B-RELA; assay: as above
How it was run: as §1

[6] = test system: A549-ACTB-RAB5A; assay: phenotypically active (imaging signature differs from DMSO and reproducible) at any of 0.3-9 uM (binary (1 = active, 0 = inactive)); higher = active
How it was run: as §1

[7] = test system: A549-CANX-COX4; assay: as above
How it was run: as §1

[8] = test system: A549-GM130-SQSTM1; assay: as above
How it was run: as §1

[9] = test system: A549-TP53BP1-CLTA; assay: as above
How it was run: as §1

[10] = test system: A549-TUBA1B-RELA; assay: as above
How it was run: as §1

[11] = test system: HepG2-ACTB-RAB5A; assay: as above
How it was run: as §1

[12] = test system: HepG2-CANX-COX4; assay: as above
How it was run: as §1

[13] = test system: HepG2-GM130-SQSTM1; assay: as above
How it was run: as §1

[14] = test system: HepG2-TP53BP1-CLTA; assay: as above
How it was run: as §1

[15] = test system: HepG2-TUBA1B-RELA; assay: as above
How it was run: as §1

[16] = test system: WPMY1-ACTB-RAB5A; assay: as above
How it was run: as §1

[17] = test system: WPMY1-CANX-COX4; assay: as above
How it was run: as §1

[18] = test system: WPMY1-GM130-SQSTM1; assay: as above
How it was run: as §1

[19] = test system: WPMY1-TP53BP1-CLTA; assay: as above
How it was run: as §1

[20] = test system: WPMY1-TUBA1B-RELA; assay: as above
How it was run: as §1

SMILES | lowest phenotypically active concentration [1] [µM] | lowest phenotypically active concentration [2] [µM] | lowest phenotypically active concentration [3] [µM] | lowest phenotypically active concentration [4] [µM] | lowest phenotypically active concentration [5] [µM] | phenotypically active [6] | phenotypically active [7] | phenotypically active [8] | phenotypically active [9] | phenotypically active [10] | phenotypically active [11] | phenotypically active [12] | phenotypically active [13] | phenotypically active [14] | phenotypically active [15] | phenotypically active [16] | phenotypically active [17] | phenotypically active [18] | phenotypically active [19] | phenotypically active [20]
COc1cc([C@@H]2c3cc4c(cc3[C@H](O)[C@H]3COC(=O)[C@H]23)OCO4)cc(OC)c1OC [Podophyllotoxin] | ≤ 0.3 | ≤ 0.3 | ≤ 0.3 | ≤ 0.3 | ≤ 0.3 | 1 (active) | 1 (active) | 1 (active) | 1 (active) | 1 (active) | 1 (active) | 1 (active) | 1 (active) | 1 (active) | 1 (active) | 1 (active) | 1 (active) | 1 (active) | 1 (active) | 1 (active)
C[C@]12C/C(=C\O)C(=O)C[C@@H]1CC[C@@H]1[C@@H]2CC[C@@]2(C)[C@H]1CC[C@]2(C)O [oxymetholone] | 9 | – | – | – | – | 1 (active) | 0 (inactive) | 0 (inactive) | 0 (inactive) | 0 (inactive) | 0 (inactive) | 0 (inactive) | 0 (inactive) | 0 (inactive) | 0 (inactive) | 0 (inactive) | 0 (inactive) | 0 (inactive) | 0 (inactive) | 0 (inactive)
N#CC(C#N)=NNc1cccc(Cl)c1 | 9 | 9 | 9 | 9 | 9 | 1 (active) | 1 (active) | 1 (active) | 1 (active) | 1 (active) | 1 (active) | 1 (active) | 1 (active) | 1 (active) | 1 (active) | 1 (active) | 1 (active) | 1 (active) | 1 (active) | 1 (active)
CN1C2CCC1CC(O)C2 (configuration not stated) [Tropine] | – | – | – | – | – | 0 (inactive) | 0 (inactive) | 0 (inactive) | 0 (inactive) | 0 (inactive) | 0 (inactive) | 0 (inactive) | 0 (inactive) | 0 (inactive) | 0 (inactive) | 0 (inactive) | 0 (inactive) | 0 (inactive) | 0 (inactive) | 0 (inactive)
Oc1ccc2c3c1O[C@H]1[C@@H](O)CC[C@@]4(O)[C@@H](C2)N(CC2CCC2)CC[C@]314 [nalbuphine] | – | – | – | – | – | 0 (inactive) | 0 (inactive) | 0 (inactive) | 0 (inactive) | 0 (inactive) | 0 (inactive) | 0 (inactive) | 0 (inactive) | 0 (inactive) | 0 (inactive) | 0 (inactive) | 0 (inactive) | 0 (inactive) | 0 (inactive) | 0 (inactive)
COc1ccc2c(c1)/C(=C/c1c[nH]cn1)C(=O)N2 | 1 | 1 | 1 | 1 | 1 | 1 (active) | 1 (active) | 1 (active) | 1 (active) | 1 (active) | 1 (active) | 1 (active) | 1 (active) | 1 (active) | 1 (active) | 1 (active) | 1 (active) | 1 (active) | 1 (active) | 1 (active)
COC(=O)[C@@]1(O)C[C@H]2O[C@]1(C)n1c3ccccc3c3c4c(c5c6ccccc6n2c5c31)C(=O)NC4 | ≤ 0.3 | ≤ 0.3 | ≤ 0.3 | ≤ 0.3 | ≤ 0.3 | 1 (active) | 1 (active) | 1 (active) | 1 (active) | 1 (active) | 1 (active) | 1 (active) | 1 (active) | 1 (active) | 1 (active) | 1 (active) | 1 (active) | 1 (active) | 1 (active) | 1 (active)
CC(C)[C@@]1(NC(=O)[C@@H]2C[C@@H]3c4cccc5[nH]cc(c45)C[C@H]3N(C)C2)O[C@@]2(O)[C@@H]3CCCN3C(=O)[C@H](Cc3ccccc3)N2C1=O [Dihydroergocristine mesylate] | 9 | 9 | 9 | 9 | 9 | 1 (active) | 1 (active) | 1 (active) | 1 (active) | 1 (active) | 1 (active) | 1 (active) | 1 (active) | 1 (active) | 1 (active) | 1 (active) | 1 (active) | 1 (active) | 1 (active) | 1 (active)
COc1ccc2c(c[n+](C)c3c4cc5c(cc4ccc23)OCO5)c1OC [Chelerythrine chloride] | 3 | – | – | 9 | – | 1 (active) | 0 (inactive) | 0 (inactive) | 1 (active) | 0 (inactive) | 0 (inactive) | 0 (inactive) | 0 (inactive) | 1 (active) | 0 (inactive) | 0 (inactive) | 0 (inactive) | 0 (inactive) | 1 (active) | 0 (inactive)
CN1C[C@H](C(=O)N[C@]2(C)O[C@@]3(O)[C@@H]4CCCN4C(=O)[C@H](Cc4ccccc4)N3C2=O)C[C@@H]2c3cccc4[nH]cc(c34)C[C@H]21.CN1C[C@H](C(=O)N[C@]2(C)O[C@@]3(O)[C@@H]4CCCN4C(=O)[C@H](Cc4ccccc4)N3C2=O)C[C@@H]2c3cccc4[nH]cc(c34)C[C@H]21 [dihydroergotamine] | 9 | – | 9 | 9 | 9 | 1 (active) | 0 (inactive) | 1 (active) | 1 (active) | 1 (active) | 1 (active) | 0 (inactive) | 1 (active) | 1 (active) | 1 (active) | 0 (inactive) | 0 (inactive) | 1 (active) | 1 (active) | 0 (inactive)
